Reference: PubChem BioAssay (NCI)
This is part of a sample that, as a whole, favours compounds with a hit. Of some 83,000 tested, about 20% had one in any assay.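 Note: values are percent growth. 100 is the growth of untreated cells, values between 100 and 0 indicate rising inhibition; between -100 and 0 indicates cell death.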 Activity calls are given as the source filed them. How the source made its calls: active means growth percent below 10; inactive means the rest.

Legend:
Test in all cases: NCI-60 one-dose screen, 48 h (100 = growth as untreated, 0 = no growth, -100 = all killed)
[1] = test system: SK-MEL-2 melanoma; conditions: 10 µM unless noted
[2] = test system: EKVX NSCLC; conditions: 10 µM unless noted
[3] = test system: SN12C renal; conditions: 10 µM unless noted
[4] = test system: UO-31 renal; conditions: 10 µM unless noted
[5] = test system: TK-10 renal; conditions: 10 µM unless noted
[6] = test system: ACHN renal; conditions: 10 µM unless noted
[7] = test system: CAKI-1 renal; conditions: 10 µM unless noted
[8] = test system: A498 renal; conditions: 10 µM unless noted
[9] = test system: CCRF-CEM leukemia; conditions: 10 µM unless noted
[10] = test system: MOLT-4 leukemia; conditions: 10 µM unless noted
[11] = test system: SR leukemia; conditions: 10 µM unless noted
[12] = test system: RPMI-8226 leukemia; conditions: 10 µM unless noted
[13] = test system: OVCAR-8 ovarian; conditions: 10 µM unless noted
[14] = test system: OVCAR-5 ovarian; conditions: 10 µM unless noted
[15] = test system: OVCAR-4 ovarian; conditions: 10 µM
[16] = test system: IGROV1 ovarian; conditions: 10 µM unless noted
[17] = test system: OVCAR-3 ovarian; conditions: 10 µM unless noted
[18] = test system: HS 578T breast; conditions: 10 µM unless noted
[19] = test system: NCI/ADR-RES ovarian; conditions: 10 µM unless noted
[20] = test system: SK-OV-3 ovarian; conditions: 10 µM unless noted

Measured: growth

C[C@@H]1C[C@H]2C(=O)O[C@@H](C)[C@H](NC(=O)[C@H](Cc3cc(F)cc(F)c3)NC(=O)Nc3ccc(C4CC4)cc3F)C(=O)N3CCC[C@H]3C(=O)N3CCCC[C@H]3C(=O)N[C@@H](C)C(=O)N2C1
inactive: [1] 16.7% | [2] 26.6% | [3] 15.8% | [5] 38.4% | [6] 11.5% | [9] 39.9% | [10] 28.6% | [11] 27.8% | [12] 14% | [13] 11% | [16] 28.5% | [18] 18.1% | [19] 14.9%
active: [4] 8.68% | [7] 8.8% | [8] -5.24% | [14] -2.59% | [15] 7.8% | [17] 5.07%

Clc1ccc2nc(-c3ccc(-c4ccc(/C=N/NC5=NCCN5)cc4)s3)cn2c1
active: [11] 8.33%
inactive: [1] 110% | [2] 90.8% | [3] 88.6% | [4] 72.8% | [5] 123% | [6] 103% | [7] 106% | [8] 76.6% | [9] 76.3% | [10] 79.7% | [12] 53.5% | [13] 102% | [14] 107% | [15] 87.1% | [16] 94.6% | [17] 109% | [18] 92.6% | [19] 99.3%

c1ccc(-c2nnc(-c3c[nH]c4ncccc34)s2)cc1
inactive: [1] 103% | [2] 37.2% | [3] 86.6% | [4] 51.6% | [5] 124% | [6] 69.4% | [7] 53.3% | [8] 67.3% | [9] 101% | [10] 83.4% | [11] 83.6% | [12] 91.9% | [13] 98.9% | [14] 125% | [15] 89.4% | [16] 54.6% | [17] 88.5% | [18] 97.1% | [19] 95.7%

CCOC(=O)n1cc(C2=C(c3ccc(OC)c(OC)c3)COC2=O)c2ccccc21
active: [8] -25.3% | [17] -42.6% | [19] 8.29%
inactive: [1] 62.1% | [2] 51.5% | [3] 18.5% | [4] 26.5% | [5] 53.7% | [6] 23.1% | [7] 23.6% | [9] 17.6% | [10] 11.6% | [11] 18.1% | [12] 27.9% | [13] 25.5% | [14] 50.1% | [15] 35.3% | [16] 18.2% | [18] 36.2%

CCCCCCSc1ncnc2nc[nH]c12
inactive: [1] 105% | [2] 83.6% | [3] 92.4% | [4] 64.7% | [5] 103% | [6] 96.8% | [7] 95.9% | [8] 95.2% | [9] 101% | [10] 84.7% | [11] 85.2% | [12] 84.8% | [13] 95.5% | [14] 98.9% | [15] 88.4% | [16] 82.6% | [17] 103% | [18] 102% | [19] 91.3%

O=C1/C(=C\c2cccn2Cc2ccccc2)c2ccccc2N1c1c(Cl)cccc1Cl
inactive: [1] 45.7% | [2] 38.8% | [3] 87.3% | [4] 50.2% | [5] 22.9% | [6] 53.7% | [7] 55.8% | [8] 72.9% | [9] 92.9% | [10] 86.6% | [11] 90.6% | [12] 60.2% | [13] 90.8% | [14] 38.7% | [16] 28.2% | [18] 83.2% | [19] 70.9%
active: [15] -2.5% | [17] 7.01%

C[C@@H]1C[C@H]2C(=O)O[C@@H](C)[C@H](NC(=O)[C@H](Cc3cc(F)cc(F)c3)NC(=O)Nc3ccc(Cl)cc3F)C(=O)N3C[C@H](O)C[C@H]3C(=O)N3CCN(C)C[C@H]3C(=O)N[C@@H](C)C(=O)N2C1
inactive: [1] 29.6% | [2] 69.8% | [3] 22.9% | [4] 83% | [5] 91.7% | [6] 104% | [7] 72.7% | [8] 33.1% | [9] 53.7% | [10] 41.7% | [11] 40.3% | [12] 20.4% | [13] 39.1% | [14] 41.9% | [15] 16.4% | [16] 51.3% | [17] 20.4% | [18] 37.9% | [19] 105%

C#C[C@]1(O)CC[C@H]2[C@@H]3CC=C4c5nc(Nc6ccccc6[N+](=O)[O-])sc5CC[C@]4(C)[C@H]3CC[C@@]21C
inactive: [1] 56.7% | [2] 67.4% | [3] 79.5% | [4] 63.1% | [5] 72.4% | [6] 70.7% | [7] 38.9% | [8] 11.7% | [9] 61.9% | [10] 43.7% | [11] 30.2% | [13] 85.7% | [14] 70.4% | [15] 84.9% | [16] 67.2% | [17] 65.8% | [18] 21.4% | [19] 75.8%
active: [12] 1.11%

O=C1CN(Cc2ccc(C(=O)NO)cc2)C(=O)[C@@H](Cc2ccccc2)N1
inactive: [1] 112% | [2] 98.9% | [3] 102% | [4] 92.9% | [5] 106% | [6] 103% | [7] 94.1% | [8] 94.7% | [9] 105% | [10] 101% | [11] 113% | [12] 102% | [13] 95.6% | [14] 101% | [20] 96.5% | [16] 106% | [17] 109% | [18] 101% | [19] 110%

Cc1cnc(N)nc1OCC(C)(C)CNC(=O)c1cccc(-c2ccc(S(=O)(=O)Nc3ccc4c(c3)N(C(=O)C3CC3)CCC4)cc2)c1
inactive: [1] 67.7% | [2] 62.9% | [3] 68.5% | [4] 62% | [5] 76.6% | [6] 70.2% | [7] 52.1% | [8] 37.3% | [9] 61.7% | [10] 29.1% | [11] 79.9% | [12] 44.6% | [13] 62.3% | [14] 79.4% | [20] 68.2% | [16] 63.4% | [17] 68.2% | [18] 64.4% | [19] 105%

CC(=O)OC[C@]12CC[C@@H]([C@@H](C)C(N)=O)[C@@H]1[C@H]1CC[C@@H]3[C@@]4(C)CC[C@H](OC(C)=O)C(C)(C)[C@@H]4CC[C@@]3(C)[C@]1(C)CC2
inactive: [11] 10.8% [100 µM]
active: [1] -77.6% [100 µM] | [2] -25.2% [100 µM] | [3] -91.6% [100 µM] | [4] -97.5% [100 µM] | [5] -35.4% [100 µM] | [6] -75.7% [100 µM] | [7] -45.8% [100 µM] | [8] -81.7% [100 µM] | [9] -12.4% [100 µM] | [10] -29.1% [100 µM] | [12] -18.3% [100 µM] | [13] -31.7% [100 µM] | [14] -77.4% [100 µM] | [20] -11.9% [100 µM] | [16] -71.3% [100 µM] | [17] -76.2% [100 µM] | [18] -33% [100 µM] | [19] -57.3% [100 µM]

COC(=O)c1c(C)[nH]c(/C=C2\N=C(c3ccc[nH]3)C=C2OC)c1C
inactive: [3] 16.9% | [9] 15.2% | [20] 48.4% | [19] 13.3%
active: [1] -72.8% | [2] -31.8% | [4] -72.6% | [5] 0.549% | [6] -69.1% | [7] -25% | [8] 0.235% | [10] 1.37% | [11] 4.93% | [12] -16.1% | [13] -7.15% | [14] 0.695% | [16] -8.84% | [17] -40.6% | [18] -27.4%

CNC(=O)c1cc(Oc2ccc3nc(NC(=O)c4ccc5ncccc5c4)sc3c2)ccn1
inactive: [1] 86.2% | [2] 87.5% | [3] 92.6% | [4] 77% | [5] 90.5% | [6] 102% | [7] 89.9% | [8] 88.3% | [9] 91% | [10] 94.2% | [11] 88.8% | [12] 71.9% | [13] 100% | [14] 106% | [15] 87.4% | [16] 93.3% | [17] 98.9% | [18] 108% | [19] 88.8%

CC(C)CCSC1=CC(=O)c2ccccc2C1=O
active: [4] -63.5% | [9] 0.242% | [11] 6.01% | [12] -62.3% | [16] -35.3% | [17] -57.5%
inactive: [1] 83.1% | [2] 81% | [3] 90.2% | [5] 103% | [6] 11.2% | [7] 21.1% | [8] 98.4% | [10] 16% | [13] 56.4% | [14] 112% | [20] 104% | [18] 74% | [19] 76.3%
